The panel holds about 83,000 compounds, 20% with a hit somewhere; the sample as a whole holds those more often.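 Testing used 96-well plates and a 48-hour single-concentration exposure. Example: -40 means 40% of the starting cells died.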 Unmarked numbers belong to inactive results. Calls of active or inactive are those of the source. How the source made its calls: active means growth percent below 10; inactive means the rest.

Test systems include HCT-15 colon; HT29 colon; SNB-19 CNS; U251 CNS; PC-3 prostate; SK-MEL-5 melanoma; UACC-62 melanoma; LOX IMVI melanoma; SK-MEL-2 melanoma; EKVX NSCLC; SN12C renal; UO-31 renal; TK-10 renal; ACHN renal; CAKI-1 renal; A498 renal; CCRF-CEM leukemia; MOLT-4 leukemia; SK-MEL-28 melanoma.
What all share (experiment): NCI-60 one-dose screen, 48 h (100 = growth as untreated, 0 = no growth, -100 = all killed)
What all share (details): 10 µM unless noted

As to `OB(O)c1cccc(-c2nc3ccc4[nH]ncc4c3c3c2CCCC3)c1F`, the growth in the assay on HCT-15 colon is 35.2%; in the assay on HT29 colon, 45.2%; in the assay on SNB-19 CNS, 58.3%; in the assay with U251 CNS, 50.6%; with PC-3 prostate it was 55.5%; with SK-MEL-5 melanoma it was 79.5%. Besides, the growth with UACC-62 melanoma is 27.4%; with LOX IMVI melanoma, 26.3%; in the assay with SK-MEL-2 melanoma, 57.1%; with EKVX NSCLC, 50.2%; in the assay on SN12C renal, 47.7%; in the assay on UO-31 renal, 27%. The growth was 18.3% in the assay with TK-10 renal; 32.2% in the assay with ACHN renal; -24.3% (active) with CAKI-1 renal; 12.7% in the assay on A498 renal; 29.7% in the assay on CCRF-CEM leukemia; 52% in the assay on MOLT-4 leukemia.
Turning to `O=C(Nc1ccncc1)C(=O)c1cn(S(=O)(=O)c2ccc(Br)cc2)c2ccccc12`, the growth was 31% with HCT-15 colon; 11.6% with HT29 colon; 64.6% in the assay on SNB-19 CNS; 42.7% with U251 CNS; 68.4% in the assay on PC-3 prostate; 14.5% in the assay with SK-MEL-5 melanoma. Besides, the growth was 38.3% with UACC-62 melanoma; 41.6% with LOX IMVI melanoma; 60.6% in the assay with SK-MEL-28 melanoma; 44.5% in the assay on EKVX NSCLC; 46.3% in the assay on SN12C renal; 52.7% in the assay on UO-31 renal. The growth was 98.2% with TK-10 renal; 58% with ACHN renal; 40.6% in the assay on CAKI-1 renal; 47.3% in the assay with A498 renal; 44.3% in the assay on MOLT-4 leukemia.
`Nc1cccc(-c2nc3sccn3c2-c2ccnc(NCCNS(=O)(=O)c3ccc(C(F)(F)F)cc3)n2)c1`: the growth in the assay on HCT-15 colon is 47.3%; with HT29 colon, 45.7%; in the assay with SNB-19 CNS it was 75.4%; with U251 CNS, 52.4%; with PC-3 prostate it was 51.6%; in the assay with SK-MEL-5 melanoma it was 32.9%. Further, the growth is 61.6% in the assay on UACC-62 melanoma; 38.8% in the assay with LOX IMVI melanoma; 80.5% in the assay on SK-MEL-2 melanoma; 67.2% in the assay with EKVX NSCLC; 63% with SN12C renal; 15.8% with UO-31 renal. In addition, the growth with TK-10 renal was 86.1%; with ACHN renal it was 33.9%; in the assay on CAKI-1 renal, 39.1%; in the assay with A498 renal it was 34.1%; in the assay with CCRF-CEM leukemia, 41.8%; with MOLT-4 leukemia, 45.6%.
`Cc1ccc(NS(=O)(=O)c2cc(C)ccc2C)cc1`: the growth is 32.9% with HCT-15 colon; 10.8% in the assay with HT29 colon; 53.1% with SNB-19 CNS; 36.8% with U251 CNS; 57.6% in the assay with PC-3 prostate; 30.3% with SK-MEL-5 melanoma. Further, the growth was 40% in the assay on UACC-62 melanoma; 41% in the assay on LOX IMVI melanoma; 20.3% in the assay with SK-MEL-2 melanoma; 55.4% in the assay with EKVX NSCLC; 60.8% in the assay with SN12C renal; 65.5% with UO-31 renal. Moreover, the growth with TK-10 renal was 58.5%; in the assay with ACHN renal, 70.7%; with CAKI-1 renal, 25.3%; in the assay on A498 renal, 38.7%.
Consider `COc1ccc(C2=C(c3cc(OC)c(OC)c(OC)c3)C(=O)CC2)cc1`, for which the growth with HCT-15 colon is 24.2%; with HT29 colon it was -5.43% (active); in the assay on SNB-19 CNS it was 35.1%; with U251 CNS, 21.7%; in the assay with PC-3 prostate it was 38.3%; in the assay on SK-MEL-5 melanoma, -33.6% (active). Besides, the growth is 32.7% in the assay on UACC-62 melanoma; 19.6% with LOX IMVI melanoma; 47.7% with SK-MEL-28 melanoma; 40% in the assay with EKVX NSCLC; 26.4% with SN12C renal; 46.2% in the assay with UO-31 renal. For the same molecule, the growth was 60.6% with TK-10 renal; 37.8% in the assay on ACHN renal; 53.5% with CAKI-1 renal; -4.31% (active) with A498 renal; 17.4% with MOLT-4 leukemia.
`COc1cccc(-c2nc3sccn3c2-c2ccnc(NCCCNS(=O)(=O)c3ccc(C(F)(F)F)cc3)c2)c1`: the growth is 38.7% in the assay with HCT-15 colon; 47.2% in the assay with HT29 colon; 69.4% in the assay with SNB-19 CNS; 55.1% in the assay on U251 CNS; 29.1% in the assay on PC-3 prostate; 5.99% (active) in the assay on SK-MEL-5 melanoma. The growth in the assay on UACC-62 melanoma was 43%; in the assay with LOX IMVI melanoma it was 55.3%; in the assay with SK-MEL-2 melanoma it was 65.7%; with EKVX NSCLC, 46%; in the assay with SN12C renal, 47.9%; with UO-31 renal it was 29.7%. The growth is 85.5% with TK-10 renal; 56% in the assay with ACHN renal; 40.3% in the assay with CAKI-1 renal; 43% in the assay with A498 renal; 40.4% in the assay on CCRF-CEM leukemia; 26.4% with MOLT-4 leukemia.
Regarding `O=C(Nc1ccc2c(c1)OCO2)C(=O)c1c[nH]c2cc(F)ccc12`, the growth is 57.2% in the assay on HCT-15 colon; 62% in the assay on HT29 colon; 85.1% in the assay with SNB-19 CNS; 58.4% in the assay with U251 CNS; 63.8% in the assay with PC-3 prostate; 58% in the assay with SK-MEL-5 melanoma. Besides, the growth in the assay with UACC-62 melanoma is 22%; in the assay on LOX IMVI melanoma, 8.88% (active); in the assay with SK-MEL-28 melanoma, 30.7%; with EKVX NSCLC, 72.4%; in the assay with SN12C renal, 79.5%; in the assay on UO-31 renal it was 71.2%. Moreover, the growth with TK-10 renal was 72.7%; in the assay with ACHN renal, 44.9%; in the assay on CAKI-1 renal, 32.7%; with A498 renal, 55%; in the assay with MOLT-4 leukemia it was 63.1%.
Consider `COc1ccc(-c2c(N)n[nH]c2-c2cc3c(c(OC)c2OC)OCO3)cc1`, for which the growth is 101% in the assay on HCT-15 colon; 103% with HT29 colon; 104% in the assay on SNB-19 CNS; 94.1% with U251 CNS; 101% in the assay with PC-3 prostate; 110% with SK-MEL-5 melanoma. For the same molecule, the growth in the assay on UACC-62 melanoma was 82.9%; in the assay with LOX IMVI melanoma it was 95%; with SK-MEL-28 melanoma, 104%; in the assay on EKVX NSCLC, 92.4%; in the assay on SN12C renal it was 92.5%; with UO-31 renal, 84%. Besides, the growth is 101% with TK-10 renal; 96.9% in the assay on ACHN renal; 94.4% in the assay with CAKI-1 renal; 75.7% in the assay on A498 renal; 96.5% in the assay on MOLT-4 leukemia.

(Values after PubChem BioAssay (NCI).)
